# Laboratory results taken from PubChem BioAssay.
# Potency and affinity values are given separately. Active and inactive are the calls of the source. The rule behind the calls is not given here.
# Assay: cytotoxicity in OVCAR8 ovarian cancer cells, dose response, PAX8 project, cell-based, plate reader, dry powder samples (AID 743197)
# Conditions: series mostly up to 35 µM; activity change, negative = cytotoxicity: at the top concentration
row,SMILES,"activity change, negative = cytotoxicity"
1,C[C@H](CO)N1C[C@H](C)[C@@H](CN(C)S(=O)(=O)c2ccc(Cl)cc2)OCCCC[C@H](C)Oc2ccc(NS(=O)(=O)c3ccc(Cl)cc3)cc2C1=O,2.41% (inactive)
2,C[C@@H]1CN([C@H](C)CO)S(=O)(=O)c2ccc(C#CC3CCCC3)cc2O[C@@H]1CN(C)C(=O)Cc1ccncc1,6.96% (inactive)
3,O=C(C[C@H]1CC[C@H]2[C@@H](COC[C@@H](O)CN2Cc2ccc(Oc3ccccc3)cc2)O1)N1CCCCC1,-19.4% (inactive)
4,C[C@@H]1CN([C@H](C)CO)C(=O)Cc2cc(NC(=O)Nc3ccc(F)cc3)ccc2O[C@H]1CN(C)Cc1ccc(Cl)c(Cl)c1,8.01% (inactive)
5,COc1ccc(NC(=O)Nc2ccc3c(c2)CC(=O)N([C@H](C)CO)C[C@@H](C)[C@@H](CN(C)Cc2ccc(Oc4ccccc4)cc2)O3)cc1,2.76% (inactive)
6,C[C@@H]1CCCCO[C@H](CN(C)Cc2ccc(C(F)(F)F)cc2)[C@H](C)CN([C@H](C)CO)C(=O)c2cc(NS(=O)(=O)c3cccs3)ccc2O1,4.52% (inactive)
